Screening results: PubChem BioAssay, National Center for Advancing Translational Sciences (NCATS)
An excerpt weighted towards active compounds, which were near 5.8% of everything screened.
KB-V1 cytotox – qHTS assay for MDR1-selective chemotherapeutics: Primary screen using the drug-selected MDR subline cells KB-V1; Potency, µM (highest dose often 46.1 µM), usual class: cytotoxic; AID 1347076, 2019; KB-V1 MDR cells viability, CellTiter-Glo, 72 h; hit rate 3.4% among 400,000; further: on the % scale 0 is the no-effect control and ±100 the full control effect; nearly all actives have a fitted effect of over 60% in size
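Luminescent ATP read-out (CellTiter-Glo, 10 min) measures survival of drug-selected KB-V1 MDR cells after 72 h, 37 degrees C compound exposure. Medium: phenol-red-free DMEM, 10% FBS. Values from fitted concentration-response curves.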
PINK1 expr mod – A Quantitative High throughput Screen to Identify Chemical Modulators of PINK1 Expression. PINK1 immunofluorescence, high-content cytometry, 24 h. Potency, µM (highest dose often 76.6 µM), for the others: at the top dose activation (PINK1 increase), actives largely listed as activators. hit rate 0.2% among 410,000; active means well fitted activation curve with a large enough effect; inconclusive means small, poorly fitted or top-dose-only effect; cell line not stated here; further: % of control where 0% means no effect; nearly all actives have a fitted effect of over 65% in size
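Cells are seeded, rested 12 hours, then given compound at five concentrations or DMSO for 24 hours. After fixation, blocking and antibody staining, PINK1 amount and mitochondrial localization are scored; CCCP serves as control.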
MCF10A rerep – A quantitative high throughput screen for small molecules that induce DNA re-replication in MCF 10a normal breast cells. hit rate 2.9% among 350,000. Potency, µM (titrated, usually from 46.1 µM), inactives show top-dose activity, positive = re-replication, most hits filed as activators. AID 624296, 2012. MCF 10A DNA re-replication, Hoechst nuclear intensity, 48 h; further: % of control where 0% means no effect; nearly all actives have a fitted effect of over 50% in size
KB-3-1 cytotox – qHTS assay for MDR1-selective chemotherapeutics: Primary screen using the parental adenocarcinoma cell KB-3-1; KB-3-1 viability, CellTiter-Glo ATP luminescence, 72 h; Potency, µM (series often up to 46.1 µM), hits mostly cytotoxic; hit rate 1.4% among 400,000; further: on the % scale 0 is the no-effect control and ±100 the full control effect; nearly all actives have a fitted effect of over 60% in size
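Multi-concentration cytotoxicity screen in KB-3-1 cells grown in DMEM lacking phenol red with 10% FBS. After 72 h at 37 °C with compound, ATP-dependent luminescence was recorded.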
12-LOX inh – Primary qHTS assay for inhibitors of human arachidonate 12S-lipoxygenase (ALOX12): Round 2; Polyunsaturated fatty acid lipoxygenase ALOX12 (Homo sapiens), P18054; purified 12hLO, xylenol orange hydroperoxide absorbance; Potency, µM (series often up to 108 µM), for inactives: at the top dose activity change, negative = inhibition, usual class: inhibitors; hit rate 1.1% among 580,000; further: on the % scale 0 is the no-effect control and ±100 the full control effect
Target sequence (P18054 whole entry, looked up): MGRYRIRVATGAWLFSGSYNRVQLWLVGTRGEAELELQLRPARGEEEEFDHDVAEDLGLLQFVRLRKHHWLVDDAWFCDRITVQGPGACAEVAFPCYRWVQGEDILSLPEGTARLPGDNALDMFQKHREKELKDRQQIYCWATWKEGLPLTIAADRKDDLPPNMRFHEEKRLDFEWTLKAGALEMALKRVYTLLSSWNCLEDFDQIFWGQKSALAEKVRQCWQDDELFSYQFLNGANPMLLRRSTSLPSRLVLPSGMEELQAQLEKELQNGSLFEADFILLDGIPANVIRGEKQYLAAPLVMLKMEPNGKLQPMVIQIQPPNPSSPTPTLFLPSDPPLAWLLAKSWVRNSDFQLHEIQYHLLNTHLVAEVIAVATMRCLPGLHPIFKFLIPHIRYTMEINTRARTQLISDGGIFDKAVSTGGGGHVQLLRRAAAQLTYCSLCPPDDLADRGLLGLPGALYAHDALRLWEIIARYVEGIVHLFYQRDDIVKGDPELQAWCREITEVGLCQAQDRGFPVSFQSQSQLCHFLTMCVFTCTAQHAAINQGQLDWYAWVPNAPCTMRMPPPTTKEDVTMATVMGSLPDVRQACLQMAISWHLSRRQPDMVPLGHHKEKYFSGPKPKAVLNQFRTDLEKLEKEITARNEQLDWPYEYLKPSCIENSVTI
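Hydroperoxide product was detected by ferrous iron/xylenol orange as the 573 to 405 nm absorbance ratio. Arachidonic acid at 40 uM (final) was turned over for 30 min at room temperature by 150 nM human 12hLO, pH 7.0 Hepes buffer, after 15 min compound preincubation.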
SW480 rerep – A quantitative high throughput screen for small molecules that induce DNA re-replication in SW480 colon adenocarcinoma cells; SW480 DNA re-replication, Hoechst DNA content imaging, 48 h; AID 624297, 2012; hit rate 1.8% among 340,000; Potency, µM (highest dose often 46.1 µM), without a hit: at the top dose re-replication activation, usual class: activators; further: % of control where 0% means no effect; nearly all actives have a fitted effect of over 55% in size
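250 cells/well; 23 nL cpd via pin tool; 48 hr, 37 C, 5% CO2; Hoechst 40 min; imager read of total nuclear intensity, ex 405/em 500-530 nm.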
* = called active by the depositor; i = inactive; ? = inconclusive; . = not tested or not shown; ! = not confirmed by another sample; [ ] = remark or other dose. Unless noted, the call rests on the fitted dose curve; in most records, active means well fitted curve in the direction sought with a large enough effect; inconclusive means small, poorly fitted or top-dose-only effect, or another doubt; inactive means no such curve, though single readings can be large; an effect the other way counts as inactive or inconclusive. Potency means the concentration at half of the fitted maximal effect.

SMILES	KB-V1 cytotox	PINK1 expr mod	MCF10A rerep	KB-3-1 cytotox	12-LOX inh	SW480 rerep
O=C(NCc1ccc(F)cc1)c1nc(-c2ccc(Cl)cc2)c2ccccn12	.	.	.	.	18.1%	.
Cn1ncc2c(NCCc3ccccc3)nc(Cl)nc21	4.61µM*	-1.5%	10.2%	?	0.3%	-2.9%
Cc1nc2ccccc2c(=O)n1/N=C/c1c(O)ccc2oc3c(c12)CCCC3	18.4µM*	7.8%	1.2%	?	?	17.2%
COc1cccc(NC(=O)Nc2nnc(Cc3ccccc3F)s2)c1	?	4.1%	14.6µM*	i	?	5.3%
CN1CCN(C(c2ccccn2)c2cc(Cl)c3cccnc3c2O)CC1 (stereo unspecified)	i	0.9%	14.6%	i	?	?
N#C/C(=C\c1cccs1)C(=O)c1ccccc1Cl	i	1.4%	5.8µM*	i	?	?
CC(C)CNc1nc(C(=O)Nc2ccc(Cn3cncn3)cc2)cs1	.	.	.	.	17.1%	.
O=C(Nc1ncc(S(=O)(=O)c2ccc([N+](=O)[O-])cc2)s1)c1ccc2ccccc2c1	i	14.1µM*	?	i	-20.9%	1.0%
CCOC(=O)c1ccccc1NC(=O)/C(C#N)=C\c1cc(OC)ccc1O	.	.	.	.	-7.7%	.
Cc1cc2c(cc1C)C(c1ccccc1OC(C)C)CC(=O)N2 (stereo unspecified)	?	0.2%	1.46µM*	5.8µM*	-29.4%	5.17µM*
CNc1nc2c(c(=O)n(C)c(=O)n2C)n1CCCc1ccccc1	8.2µM*	2.0%	12.4%	?	35.6%	-3.3%
Cc1ccc(CNC(=O)c2nn(-c3ccc(F)cc3)c3c2CCC3)cc1	.	.	.	.	-20.9%	.
COCCNC(=O)c1c(N)n(/N=C/c2ccc(F)cc2)c2nc3ccccc3nc12	i	4.1%	2.59µM*	i	12.5%	5.8µM*
CCOC(=O)N1CCN(CCC(=O)Nc2ccc(Br)c(C)c2)CC1	18.4µM*	-1.0%	16.5%	?	-4.7%	-7.1%
CC(=O)c1c(C)oc2ccc(N(C(C)=O)S(=O)(=O)c3ccc(Cl)c([N+](=O)[O-])c3)cc12	?	-3.2%	1.84µM*	?	0.0%	?
Cc1cccc(C)c1OCC(=O)N/N=C/c1ccc2c(c1)OCO2	5.17µM*	10.0%	5.8µM*	?	6.7%	?
CCOC(=O)C1=C(CN(CC)Cc2ccccc2)NC(=O)NC1c1ccc(OC)cc1 (stereo unspecified)	.	-2.0%	.	.	?	.
N#Cc1ccc(-c2csc(NC(=O)/C=C/c3cccs3)n2)cc1	i	9.2%	?	i	-13.6%	-89.6%
CCOC(=O)C1=C(C)NC2=C(C(=O)C(C(=O)OCC)C(c3ccco3)C2)C1c1ccccn1 (stereo unspecified)	i	-0.2%	372.7%[0.0737 µM]	i	-10.7%	6.51µM*
OCCCN=c1cc(-c2ccccc2)oc2ccc(Cl)cc12	i	-1.1%	25.1%	i	?	11.4%
CC[N+](CC)(CC)CCCOC(=O)C1(c2ccccc2)CCCC1	.	.	.	.	20µM*	.
C/C(CC(=O)Nc1ccc(C)c(Cl)c1)=N\NC(=O)Cc1ccccc1	?	-1.2%	5.4%	i	7.7%	15.0%
Cc1ccccc1/C=C1\Sc2ccc(C(=O)N3CCN(c4ccccn4)CC3)cc2N(C)C1=O	?	0.7%	23.1µM*	i	.	3.0%
Fc1ccc(/C=N/n2c(C3CCCCC3)n[nH]c2=S)cc1	i	1.3%	?	i	?	-8.1%
CC(C)n1nc(C(=O)Nc2ccc(Oc3ccccc3)cc2)c2ccccc2c1=O	.	.	.	.	0.0%	.
SMILES	KB-V1 cytotox	PINK1 expr mod	MCF10A rerep	KB-3-1 cytotox	12-LOX inh	SW480 rerep
CCOC(=O)c1cccc(NC(=O)C2(S(=O)(=O)c3ccc(C)cc3)CC2)c1	18.4µM*!	1.6%	-0.1%	i	?	-8.1%
O=C1CCCc2cc3c(ccc4ccccc43)cc21	i	-0.7%	18.4µM*	i	-8.9%	2.2%
Cc1ccc(/C=N/c2sc(Cc3ccccc3)c(C)c2C(N)=O)o1	?	10.6%	?	?	?	-441.8%
CCC(=O)Nc1sc(Cc2ccc3c(c2)OCO3)c(C)c1C(N)=O	i	3.8%	?	i	?	?
CCc1ccc(NC(=O)CSc2nc3ncc(Br)cc3[nH]2)cc1	i	3.1%	11.6µM*	i	0.4%	-5.8%
CCOC(=O)c1cc(NS(=O)(=O)c2ccc3ccccc3c2)cc(C(=O)OCC)c1	.	.	.	.	0.3%	.
O=C(CSc1nc2ccccc2c2nc(=O)c(-c3ccccc3)nn12)NCc1ccc(F)cc1	.	.	.	.	-51.8%	.
Cc1ccc(C(c2cc(Cl)c3cccnc3c2O)N2CCN(C)CC2)cc1 (stereo unspecified)	i	4.1%	10.9%	?	.	?
CC(C)Oc1cccc(C2CC(=O)Nc3cc4c(cc32)OCO4)c1 (stereo unspecified)	?	7.9%	.	3.66µM*	?	.
C[C@@H](C(=O)NCc1ccccn1)[C@H]1C[C@]1(C)[C@H](NC(=O)OCc1ccccc1)c1ccccc1	?	2.3%	20.6µM*	i	6.8%	-1.8%
Cc1ccccc1OCCSc1nc2ccccc2n1CC(O)CO (stereo unspecified)	.	.	.	.	9.9%	.
N#Cc1nc(-c2ccc([N+](=O)[O-])cc2)oc1N1CCN(CCO)CC1	.	.	.	.	-27.1%	.
O=C(c1ccccc1)c1sc(N2CCCCCC2)nc1-c1ccccc1	?	2.6%	?	?	42.5%	29.1%
Cc1nc2ncccn2c1-c1csc(NCc2ccco2)n1	16.4µM*	4.3%	21.1%	?	-19.7%	-17.3%
CCN(CC(=O)Nc1ccc(OC)cc1)C(=O)c1cc2c(s1)CCCCC2	?	-3.6%	-2.6%	i	-20.1%	4.1%
Cc1ccc2nc(-c3ccncc3)c(NC3CCCCC3)n2c1	20.6µM*	0.8%	9.1%	?	-3.8%	0.4%
CCOCCOC(=O)C1=C(C)NC2=C(C(=O)CC(c3cccs3)C2)C1c1ccsc1 (stereo unspecified)	20.6µM*	-0.5%[38.3 µM]	-0.5%	i	-8.5%	1.8%
O=C(Nc1ccnn1Cc1ccc(Cl)cc1)c1cc(=O)c2ccccc2o1	.	.	.	.	-24.6%	.
